Data published in PubChem BioAssay (Tox21).
Records with an inconclusive call do not appear. The source made the active and inactive calls. Unless noted, calls come from the whole dose curve; as a rule, active = well fitted curve in the direction sought with a large enough effect in the repeat runs; inconclusive = weak or mixed curves; inactive = no such curve, though single readings can be large; an effect the other way counts as inactive or inconclusive.

Tests used:
[1] = qHTS assay to identify small molecule agonists of the hypoxia (HIF-1) signaling pathway - cell viability counter screen (AID 1224844; calls by dose curve; note: nearly all actives have a fitted effect of over 50% in size)
Method in brief: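 HRE-bla ME-180; 0.5% dFBS; cpd 17 h, 37C, 5% CO2; CellTiter-Glo lum., 30 min RT, post-FRET read, same wells.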

[2] = qHTS assay to identify small molecule agonists of H2AX (AID 1224845; active = well fitted activation curve with a large enough effect in the signal ratio in the repeat runs, not every such curve was filed as active; the % refers to the signal ratio)
Method in brief: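 Wild-type CHO-K1 cells plated overnight, then exposed 3 hr at 37C to compounds at 15 concentrations (0.76% DMSO). Lysed, then HTRF anti-pH2AX(S139)-cryptate/anti-H2AX-d2 detection after 24 hr at room temperature; emissions 665 and 620 nm.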

[3] = qHTS assay to identify small molecule agonists of the hypoxia (HIF-1) signaling pathway (AID 1224846; active = well fitted activation curve with a large enough effect in the signal ratio in the repeat runs, not every such curve was filed as active; the % refers to the signal ratio)
Method in brief: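 Reporter induction in HRE-bla ME-180 cells is taken as agonism: cells sit 5 hrs after plating, receive compounds or DMSO only, incubate 17 hrs at 37C under 5% CO2, and are loaded with CCF4-AM for beta-lactamase FRET measurement.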

[4] = qHTS assay to identify small molecule antagonists of the estrogen related receptor (ERR) signaling pathway from Tox21 library (AID 1224848); note: nearly all actives have a fitted effect of over 50% in size
Method in brief: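 First, 2,000 ERR cells per well were plated and held 6 h at 37 C/5% CO2. Next, compounds in DMSO were pinned in and left 18 h at 37 C. Finally, ONE-Glo was added and luminescence read after 30 min at room temperature.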

[5] = qHTS RealTime-Glo MT Cell Viability Assay in HepG2 cells - 24 hour (AID 1224867); note: nearly all actives have a fitted effect of over 50% in size
Method in brief: (§1)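 Viability was tracked continuously by NanoLuc luminescence from prosubstrate reduced by living HepG2 cells, at successive time points over 40 h of compound exposure. Cells with reagent were preincubated 5 h at 37 °C before compound addition.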

[6] = qHTS RealTime-Glo MT Cell Viability Assay in HEK293 cells - 32 hour (AID 1224868); note: top concentration of the series differs between compounds; nearly all actives have a fitted effect of over 50% in size
Method in brief: (§2)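 Viability tracked continuously by luminescence as live cells reduce a prosubstrate for NanoLuc; HEK293 cells preincubated 5 h, compound-treated at 37 C, and read at 0, 8, 16, 24, 32 and 40 h.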

[7] = A CellTox Green Cytotoxicity Assay to monitor cytotoxicity in HEK293 cells - 0 hour (AID 1224869); note: nearly all actives have a fitted effect of over 50% in size
Method in brief: (§3)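 Tox21 screen in HEK293: membrane-impermeant cyanine dye fluoresces on binding dead-cell DNA; compound pinned 5 h post-seeding, plates held at 37 C, signal read repeatedly through 40 h.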

[8] = qHTS RealTime-Glo MT Cell Viability Assay in HepG2 cells - 40 hour (AID 1224870); note: nearly all actives have a fitted effect of over 50% in size
Method in brief: (§4)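 HepG2 cells mixed with RealTime-Glo MT reagents (NanoLuc plus cell-permeant prosubstrate) were seeded at 600 cells/well, incubated 5 h at 37 C/5% CO2, then pinned with compounds in DMSO; nonlytic luminescence tracked viability during 40 h treatment.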

[9] = A CellTox Green Cytotoxicity Assay to monitor cytotoxicity in HEK293 cells - 40 hour (AID 1224871); note: nearly all actives have a fitted effect of over 45% in size
Method in brief: as §3

[10] = qHTS RealTime-Glo MT Cell Viability Assay in HEK293 cells - 16 hour (AID 1224872)
Method in brief: as §2

[11] = qHTS RealTime-Glo MT Cell Viability Assay in HepG2 cells - 8 hour (AID 1224873); note: nearly all actives have a fitted effect of over 55% in size
Method in brief: as §4

[12] = qHTS RealTime-Glo MT Cell Viability Assay in HEK293 cells - 40 hour (AID 1224874); conditions: RealTime-Glo luminescence; max response: hits give low values; note: nearly all actives have a fitted effect of over 50% in size
Method in brief: (§5)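 HEK293 + NanoLuc + prosubstrate, 600 cells/well; 5 h, 37 C/5% CO2; compound 23 nL in DMSO by pintool; 37 C; luminescence read at 0, 8, 16, 24, 32 and 40 h time points.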

[13] = A CellTox Green Cytotoxicity Assay to monitor cytotoxicity in HEK293 cells - 24 hour (AID 1224875); note: series mostly up to about 77 µM; nearly all actives have a fitted effect of over 45% in size
Method in brief: as §3

[14] = A CellTox Green Cytotoxicity Assay to monitor cytotoxicity in HepG2 cells - 16 hour (AID 1224876); note: nearly all actives have a fitted effect of over 45% in size
Method in brief: (§6)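 Measurements at 0, 8, 16, 24, 32 and 40 h of treatment captured CellTox Green fluorescence in HepG2 cells that had been co-plated with reagent and preincubated 5 h at 37 C/5% CO2.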

[15] = qHTS RealTime-Glo MT Cell Viability Assay in HepG2 cells - 32 hour (AID 1224877); note: nearly all actives have a fitted effect of over 55% in size
Method in brief: as §1

[16] = A CellTox Green Cytotoxicity Assay to monitor cytotoxicity in HepG2 cells - 24 hour (AID 1224878); note: nearly all actives have a fitted effect of over 45% in size
Method in brief: as §6

[17] = A CellTox Green Cytotoxicity Assay to monitor cytotoxicity in HepG2 cells - 40 hour (AID 1224879); note: nearly all actives have a fitted effect of over 40% in size
Method in brief: as §6

[18] = qHTS RealTime-Glo MT Cell Viability Assay in HEK293 cells - 0 hour (AID 1224880)
Method in brief: as §5

[19] = qHTS assay to identify small molecule agonists of H2AX - cell viability counter screen (AID 1224847; calls by dose curve; note: top concentration of the series differs between compounds; nearly all actives have a fitted effect of over 30% in size)
Method in brief: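 After overnight plating of 1000 CHO-K1 cells per well, a 15-concentration compound series was applied for 3 hr at 37C. Luminescence from CellTiter-Glo, read following 30 min at room temperature, reflected cell viability.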
% is set by controls: 0 for no effect and ±100 for the full control effect.

O=S(=O)(c1ccccc1)c1ccccc1
inactive: Potency [1] | Potency [2] | outcome [3] | Potency [4] | Potency [5] | Potency [6] | Potency [7] | Potency [8] | Potency [9] | Potency [10] | Potency [11] | max response [12] 1.49% | Potency [13] | Potency [14] | Potency [15] | Potency [16] | Potency [17] | outcome [18]

CC(O)CN1CCN(CC(=O)[O-])CCN(CC(=O)[O-])CCN(CC(=O)[O-])CC1.[Gd+3] (configuration not stated)
inactive: Potency [1] | Potency [2] | outcome [3] | Potency [19] | Potency [6] | Potency [7] | Potency [8] | Potency [9] | Potency [10] | Potency [11] | max response [12] 3.85% | Potency [14] | Potency [15] | Potency [16] | Potency [17] | outcome [18]

CCc1ccccc1N
inactive: Potency [1] | Potency [2] | outcome [3] | Potency [19] | Potency [5] | Potency [7] | Potency [8] | Potency [9] | Potency [10] | Potency [11] | max response [12] 1.07% | Potency [13] | Potency [14] | Potency [15] | Potency [16] | Potency [17] | outcome [18]

CN1C(=O)CN=C(c2ccccc2)c2cc([N+](=O)[O-])ccc21
inactive: Potency [1] | Potency [2] | outcome [3] | Potency [19] | Potency [5] | Potency [6] | Potency [7] | Potency [8] | Potency [10] | Potency [11] | max response [12] -12% | Potency [14] | Potency [15] | Potency [16] | Potency [17] | outcome [18]

CCCCC1C(=O)NC(=O)N(C2CCCCC2)C1=O (configuration not stated)
inactive: Potency [1] | Potency [2] | outcome [3] | Potency [19] | Potency [6] | Potency [7] | Potency [8] | Potency [10] | Potency [11] | max response [12] -0.655% | Potency [13] | Potency [14] | Potency [15] | Potency [16] | Potency [17] | outcome [18]

CCOP(=S)(OCC)SCSc1cc(Cl)ccc1Cl
inactive: Potency [1] | Potency [2] | outcome [3] | Potency [19] | Potency [5] | Potency [6] | Potency [8] | Potency [9] | Potency [10] | Potency [11] | max response [12] 0.23% | Potency [13] | Potency [14] | Potency [15] | Potency [16] | Potency [17] | outcome [18]

Cc1ccc2c(C)cccc2c1
inactive: Potency [1] | Potency [2] | outcome [3] | Potency [19] | Potency [6] | Potency [7] | Potency [8] | Potency [9] | Potency [10] | Potency [11] | max response [12] 4.4% | Potency [13] | Potency [14] | Potency [15] | Potency [16] | Potency [17] | outcome [18]
